From PubChem BioAssay (NCATS)
Results filed as inconclusive are left out. Calls of active or inactive are those of the source. Calls follow the shape of the dose curve; as a rule, active = well fitted cell-killing curve with a large enough effect; inconclusive = small, poorly fitted or top-dose-only effect, or effect the other way; inactive = flat fitted curve, though single readings scatter.

The compounds below were run on HeLa (assay: Primary qHTS to identify gynecologic anti-cancer compounds using libraries of approved drugs and bioactive compounds (AID 1345084; also: nearly all actives have a fitted effect of over 55% in size)). Settings: Gynecologic cancer cell panel viability, ATPlite luminescence, 48 h; series mostly up to 57.5 µM; activity change, negative = cytotoxicity: at the top concentration.
Description: National Center for Advancing Translational Sciences [NCATS] Assay Overview: Chemotherapeutic drug responses vary from cancer to cancer and from patient to patient. These variations could be caused by a number of factors including patient genomic background, tumor mutations, tumor heterogeneity, and aspects of drug treatment. Chemotherapeutic drug resistance is also a common issue and can lead to ineffective treatment and patient death. Here we have profiled the cell killing effects of thousands of compounds to characterize the responses in three gynecological cancers, identify cancer-selective compounds, and understand the diversity of responses to these compounds from pan-cancer suppressors to single cell line selective compounds. In this assay, we screened a 7,914 compound drug library that included approved drug and bioactive compounds in six ovarian, three cervical, and […] placental cancer cell lines using the ATPlite assay for cell viability. […] The cervical cancer cell lines included HeLa, Ca Ski, and C-33 A. The placental cancer cell lines included JEG-3. HEK 293T cells were used as the control cell line to determine the selectivity index. ATPlite is a luminescence based assay reliant on the conversion of a luciferase substrate to light in the presence of ATP. As a cytotoxic compound will suppress growth and decrease the number of cells, the concentration of ATP will decrease, and less light signal will be detected in the well.
Assay Protocol Summary: 1,000 cells in 4 uL of media were dispensed into white, solid bottom 1536-well plates using a Multidrop Combi (Thermo Scientific). The Assay plates were incubated for 16 hours at 37 C with 5% CO2 in assay plates, followed by the addition of 23 nL of DMSO or drug dissolved in DMSO. Each compound was assayed in five concentrations (0.092, 0.46, 2.3, 11.5, and 57.5 uM), using the automated Wako 1536 Pin Tool workstation and incubated at 37 C with 5% CO2 48 hours. 4 uL of ATPlite, the ATP monitoring reagent, was then added to the each well of the assay plates using the Multidrop Combi reagent dispenser followed by incubation for 15 minutes at room temperature. The resulting luminescence was measured using the ViewLux plate reader.
% is scaled to controls: 0 for no effect and ±100 for the full control effect; potency is read from the fitted curve at half-maximal effect.

Row | Structure (SMILES) | activity change, negative = cytotoxicity | Potency
1 | O=C(CCNNC(=O)c1ccncc1)NCc1ccccc1 | -1.46% (inactive) | 
2 | CN(C)C(=O)Oc1cccc([N+](C)(C)C)c1 | -2.76% (inactive) | 
3 | COC(=O)[C@@H](N)Cc1ccc(O)c(O)c1 | -0.342% (inactive) | 
4 | CCn1cc(C(=O)O)c(=O)c2cc3c(cc21)OCO3 | 3.59% [at 25.3 µM] (inactive) | 
5 | CCN1CCC[C@H]1CNC(=O)c1c(O)c(Cl)cc(Cl)c1OC | 0.566% (inactive) | 
6 | C[N+](C)(C)CCOC(N)=O | 9.74% (inactive) | 
7 | OCCN1CCN(CCCN2c3ccccc3C=Cc3ccccc32)CC1 | -4.58% (inactive) | 
8 | CN1CCN(CC(=O)N2c3ccccc3C(=O)Nc3cccnc32)CC1 | 1.94% [at 6.55 µM] (inactive) | 
9 | CCN(CC)CCNC(=O)c1ccc(NC(C)=O)cc1 | -0.511% (inactive) | 
10 | CCN(CC)CCNC(=O)c1cc(S(C)(=O)=O)ccc1OC | 0.657% (inactive) | 
11 | CCN1CCc2nc(N)oc2CC1 | 0.987% (inactive) | 
12 | NC(=O)c1ncn([C@@H]2O[C@H](CO)[C@@H](O)[C@H]2O)c1O | -5.14% (inactive) | 
13 | COc1ccc([C@@H]2Sc3ccccc3N(CCN(C)C)C(=O)[C@@H]2OC(C)=O)cc1 | -17.7% (inactive) | 
14 | CN(C)C/C=C(/c1ccc(Br)cc1)c1cccnc1 | -23.4% (inactive) | 
15 | CC(C)NCC(O)c1cc(O)cc(O)c1 (stereo not given) | -0.995% (inactive) | 
16 | O=C(O)CN(CCN(CC(=O)O)CC(=O)O)CCN(CC(=O)O)CC(=O)O | 16.5% [at 25.3 µM] (inactive) | 
17 | CNCCCN1c2ccccc2CCc2ccccc21 | -0.874% (inactive) | 
18 | CC(=O)OCC1=C(C(=O)O)N2C(=O)[C@@H](NC(=O)Cc3cccs3)[C@H]2SC1 | 5.97% (inactive) | 
19 | c1ccc2c(c1)CCCC2C1=NCCN1 (stereo not given) | -5.41% (inactive) | 
20 | CCn1ccnc1CC1COc2ccccc2O1 (stereo not given) | -7.09% (inactive) | 

Row | Structure (SMILES) | activity change, negative = cytotoxicity | Potency
21 | CNCCC(Oc1ccccc1OC)c1ccccc1 (stereo not given) | 5.35% (inactive) | 
22 | CCCOc1ccccc1-c1nc2n[nH]nc2c(=O)[nH]1 | 14% (inactive) | 
23 | OC(CCN1CCCCC1)(c1ccccc1)C1CCCCC1 (stereo not given) | 3.03% (inactive) | 
24 | CCO/C([O-])=N/c1c[n+](N2CCOCC2)no1 | -4.66% (inactive) | 
25 | OCCN1CCN(CC/C=C2/c3ccccc3Sc3ccc(C(F)(F)F)cc32)CC1 | -15% (inactive) | 
26 | CN(C)CCCN1c2ccccc2Sc2ccc(C(F)(F)F)cc21 | -25.3% (inactive) | 
27 | Nc1nc(N)c2nc(-c3ccccc3)c(N)nc2n1 | -6.67% (inactive) | 
28 | CC(N=C(NC#N)Nc1ccncc1)C(C)(C)C (stereo not given) | -2.19% (inactive) | 
29 | CCCN(CCC)CCc1cccc2c1CC(=O)N2 | -9.52% (inactive) | 
30 | CO[C@@]1(NC(=O)CSCC#N)C(=O)N2C(C(=O)O)=C(CSc3nnnn3C)CS[C@@H]21 | -0.246% (inactive) | 
31 | COCC(=O)O[C@]1(CCN(C)CCCc2nc3ccccc3[nH]2)CCc2cc(F)ccc2[C@@H]1C(C)C | -4.28% (inactive) | 
32 | CC[N+](C)(C)c1cccc(O)c1 | 12.3% (inactive) | 
33 | COc1ccc2c(c1OC)C(=O)O[C@@H]2[C@H]1c2c(cc3c(c2OC)OCO3)CCN1C | -1.46% (inactive) | 
34 | CN(C)CCN(Cc1cccs1)c1ccccn1 | 2.58% (inactive) | 
35 | C#CCN(C)CCCOc1ccc(Cl)cc1Cl | -6.79% (inactive) | 
36 | C[n+]1cc2c3c(ccc2c2ccc4cc5c(cc4c21)OCO5)OCO3 |  | 8.91 µM (active)
37 | CCCN(CCC)C(=O)C(CCC(=O)O)NC(=O)c1ccccc1 (stereo not given) | 11.2% (inactive) | 
38 | Cc1ccc(/C(=C\CN2CCCC2)c2ccccn2)cc1 | -1.51% (inactive) | 
39 | CCN(Cc1ccncc1)C(=O)C(CO)c1ccccc1 (stereo not given) | -8.17% (inactive) | 
40 | CCCNC(C)C(=O)Nc1ccccc1C (stereo not given) | 19.6% (inactive) | 
